Records with an inconclusive call do not appear. Calls of active or inactive are those of the source. Calls come from the whole dose curve; as a rule, active = well fitted inhibition curve with a large enough effect; inconclusive = small, poorly fitted or top-dose-only effect; inactive = flat fitted curve, though single readings scatter.

Assay [1] has as its target Luciferin 4-monooxygenase (Photinus pyralis) (UniProt P08659). Briefly: Biochemical firefly luciferase enzyme assay for NPC (AID 624030).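 Note: purified P. pyralis luciferase at 10 nM with luciferin and ATP substrate; nearly all actives have a fitted effect of over 70% in size.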 An outline of the steps: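 Purified P. pyralis luciferase at 10 nM in 50 mM Tris Acetate (final), luminescence read within 5 minutes of enzyme addition to compounds. Activity normalised to PTC124 versus DMSO; concentration-response curves classed by r2, magnitude and activity.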

In the next assay the test system is CP215. Briefly: qHTS profiling for inhibitors of Plasmodium falciparum proliferation (AID 504749). Note: nearly all actives have a fitted effect of over 60% in size. Note: potency is the fitted concentration of half-maximal effect. To be noted: P. falciparum in erythrocytes, SYBR Green DNA, 72 h; series mostly up to 28.7 µM. An outline of the steps: (§1)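 Each compound contacts P. falciparum-infected red blood cells for 72 h at 37 C; lysis buffer (Tris, EDTA, saponin, Triton X, SYBR Green I) is added and fluorescence measured next morning; values normalized to controls.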
In general terms: In qHTS, concentration-response curves come from the screen itself.

For a further assay, the system named is CP260. The description is as above. To be noted: P. falciparum in erythrocytes, SYBR Green DNA, 72 h; series mostly up to 28.7 µM. An outline of the steps: as §1
For another assay, the system named is CP266. Described as above. To be noted: P. falciparum in erythrocytes, SYBR Green DNA, 72 h; series mostly up to 28.7 µM. In a few lines:
as §1

A further assay relates to CP268. The assay is described as above. To be noted: P. falciparum in erythrocytes, SYBR Green DNA, 72 h; series mostly up to 28.7 µM. An outline of the steps: as §1
The next assay deals with CP291. Described as above. To be noted: P. falciparum in erythrocytes, SYBR Green DNA, 72 h; series mostly up to 28.7 µM. An outline of the steps:
as §1

The subject of the next assay is CP297. The description is as above. To be noted: P. falciparum in erythrocytes, SYBR Green DNA, 72 h; series mostly up to 28.7 µM. An outline of the steps:
as §1

The test system of another assay is CP305. Described as above. To be noted: P. falciparum in erythrocytes, SYBR Green DNA, 72 h; series mostly up to 28.7 µM. An outline of the steps:
as §1

The subject of another assay is CP335. Described as above. To be noted: P. falciparum in erythrocytes, SYBR Green DNA, 72 h; series mostly up to 28.7 µM. In a few lines:
as §1

The next assay concerns DIV14. Described as above. To be noted: P. falciparum in erythrocytes, SYBR Green DNA, 72 h; series mostly up to 28.7 µM. An outline of the steps: as §1
The next assay deals with DIV17. Described as above. To be noted: P. falciparum in erythrocytes, SYBR Green DNA, 72 h; series mostly up to 28.7 µM. In a few lines:
as §1

A further assay has as its system FAB9. Described as above. To be noted: P. falciparum in erythrocytes, SYBR Green DNA, 72 h; series mostly up to 28.7 µM. An outline of the steps: as §1
The test system of a further assay is GB4. The assay is described as above. To be noted: P. falciparum in erythrocytes, SYBR Green DNA, 72 h; series mostly up to 28.7 µM. In a few lines:
as §1

Another assay concerns HB3. The description is as above. To be noted: P. falciparum in erythrocytes, SYBR Green DNA, 72 h; series mostly up to 28.7 µM. An outline of the steps: as §1
The test system of another assay is ICS. The description is as above. To be noted: P. falciparum in erythrocytes, SYBR Green DNA, 72 h; series mostly up to 28.7 µM. In a few lines: as §1
For the next assay, the system named is JCK. Described as above. To be noted: P. falciparum in erythrocytes, SYBR Green DNA, 72 h; series mostly up to 28.7 µM. In a few lines: as §1
The next assay has as its system P93_24. The assay is described as above. To be noted: P. falciparum in erythrocytes, SYBR Green DNA, 72 h; series mostly up to 28.7 µM. An outline of the steps:
as §1

In another assay the test system is PC26. The description is as above. To be noted: P. falciparum in erythrocytes, SYBR Green DNA, 72 h; series mostly up to 28.7 µM. In a few lines:
as §1

The next assay deals with PC49. Described as above. To be noted: P. falciparum in erythrocytes, SYBR Green DNA, 72 h; series mostly up to 28.7 µM. An outline of the steps:
as §1

The test system of the next assay is TAB109. Described as above. To be noted: P. falciparum in erythrocytes, SYBR Green DNA, 72 h; series mostly up to 28.7 µM. In a few lines:
as §1

Sequence of Luciferin 4-monooxygenase (Photinus pyralis) (P08659 whole entry, looked up): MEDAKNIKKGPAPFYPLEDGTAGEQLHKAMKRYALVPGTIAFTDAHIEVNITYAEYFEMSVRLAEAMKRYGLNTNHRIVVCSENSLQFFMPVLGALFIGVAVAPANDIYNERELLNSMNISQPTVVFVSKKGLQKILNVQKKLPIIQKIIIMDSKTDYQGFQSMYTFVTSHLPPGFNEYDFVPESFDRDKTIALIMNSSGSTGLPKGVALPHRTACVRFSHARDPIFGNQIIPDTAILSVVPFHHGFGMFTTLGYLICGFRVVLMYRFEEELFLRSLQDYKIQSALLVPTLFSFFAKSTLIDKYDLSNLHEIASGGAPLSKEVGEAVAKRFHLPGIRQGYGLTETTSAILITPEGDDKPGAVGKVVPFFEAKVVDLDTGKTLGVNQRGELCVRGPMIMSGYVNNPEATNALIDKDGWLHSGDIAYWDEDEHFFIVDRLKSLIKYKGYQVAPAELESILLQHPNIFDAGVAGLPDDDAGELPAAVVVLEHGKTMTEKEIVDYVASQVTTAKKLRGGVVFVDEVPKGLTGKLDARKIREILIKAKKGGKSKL

Take `COc1cccc(OC)c1C(=O)NC1C(=O)N2C1SC(C)(C)C2C(=O)O` (centres undefined): the Potency entry (in assay [1]; in the assay on CP215; with CP260; in the assay with CP266; with CP268; in the assay with CP291) was “inactive” throughout. In addition, the Potency result in the assay on CP297, with CP305, with CP335, in the assay with DIV14, with DIV17 and in the assay on FAB9 was “inactive” throughout. For the same compound, the Potency result in the assay on GB4, in the assay on HB3, in the assay on ICS, with JCK, with P93_24 and in the assay with PC26 was “inactive” in each case. In addition, the Potency entry with PC49 and in the assay on TAB109 was “inactive” throughout.

On to `CCCCCCCCCCCCCCCC(=O)OCC(COP(=O)(O)OCC[N+](C)(C)C)OC(=O)CCCCCCCCCCCCCCC` (centres undefined), for which the Potency entry (in assay [1]; in the assay with CP215; in the assay with CP260; in the assay on CP266; in the assay with CP268; with CP291) was “inactive” each time. In addition, the Potency result in the assay on CP297, with CP305, in the assay on CP335, in the assay with DIV14, with DIV17 and with FAB9 was “inactive” each time. In addition, the Potency entry with GB4, in the assay with HB3, with ICS, in the assay on JCK, with P93_24 and with PC26 was “inactive” throughout. In addition, the Potency result in the assay on PC49 and in the assay on TAB109 was “inactive” each time.

With `OCCOC[C@H]1O[C@H](OCCO)[C@H](OCCO)[C@@H](OCCO)[C@@H]1OCCO` (tested in a mixture with another compound), the Potency entry (in assay [1]; in the assay on CP215; in the assay on CP260; with CP266; with CP268; with CP291) was “inactive” throughout. The Potency result in the assay on CP297, with CP305, in the assay on CP335, with DIV14, in the assay on DIV17 and in the assay on FAB9 was “inactive” in each case. In addition, the Potency result in the assay on GB4, with HB3, with ICS, with JCK, with P93_24 and with PC26 was “inactive” in each case. The Potency entry with PC49 and with TAB109 was “inactive” each time.

Take `C/C1=C2/[N-]C(C(CC(N)=O)[C@@]2(C)CCC(=O)NCC(C)OP(=O)([O-])O[C@H]2[C@@H](O)[C@@H](n3cnc4cc(C)c(C)cc43)O[C@@H]2CO)[C@]2(C)N=C(/C(C)=C3N=C(/C=C4N=C1C(CCC(N)=O)C\4(C)C)[C@@H](CCC(N)=O)[C@]\3(C)CC(N)=O)[C@@H](CCC(N)=O)[C@]2(C)CC(N)=O.CC(=O)O.[Co]` (some centres undefined): the Potency entry in the assay on CP215, in the assay with CP260, with CP266, in the assay on CP268, in the assay on CP291 and in the assay on CP297 was “inactive” in each case. In addition, the Potency result with CP305, in the assay with CP335, in the assay on DIV14, in the assay with DIV17, in the assay on FAB9 and in the assay on GB4 was “inactive” each time. Besides, the Potency entry in the assay with HB3, in the assay on ICS, with JCK, in the assay with P93_24, in the assay on PC26 and in the assay with PC49 was “inactive” throughout. Besides, the Potency result with TAB109 is “inactive”.

`CCC(C(=O)O)C1OC(C(C)C(O)C(C)C(=O)C(CC)C2OC3(C=CC(O)C4(CCC(C)(C5CCC(O)(CC)C(C)O5)O4)O3)C(C)CC2C)C(C)CC1C` (centres undefined): the Potency result in assay [1] was “inactive”. Further, the Potency with CP215 was 60.1 nM (active); with CP260, 112 nM (active); with CP266, 151 nM (active); in the assay with CP268, 75.7 nM (active); with CP291, 60.1 nM (active); in the assay with CP297 it was 135 nM (active). For the same compound, the Potency is 53.6 nM (active) in the assay with CP305; 42.6 nM (active) in the assay on CP335; 95.3 nM (active) with DIV14; 75.7 nM (active) in the assay with DIV17; 282 nM (active) with FAB9; 53.6 nM (active) in the assay on GB4. The Potency is 79.4 nM (active) in the assay on HB3; 89.1 nM (active) in the assay on ICS; 199 nM (active) with JCK; 178 nM (active) in the assay on P93_24; 75.7 nM (active) in the assay with PC26; 251 nM (active) in the assay with PC49. Further, the Potency in the assay with TAB109 was 112 nM (active).

Values taken from PubChem BioAssay (NCATS).
